# Screens deposited in PubChem BioAssay by National Center for Advancing Translational Sciences (NCATS).
# Compounds with a hit are over-represented: about 5.3% of the library has one in this group of screens.
# HCV inh: blocks hepatitis C virus | Huh7.5.1 HCVcc-Cre infection, luciferase reporter, 44 h | Potency, µM (doses to about 41.8 µM), for inactives: top-dose activity change, negative = inhibition, usual class: inhibitors | actives 3.4% (n = 340,000) | AID 651820; active = well fitted inhibition curve with a large enough effect; inconclusive = small, poorly fitted or top-dose-only effect, or another doubt; inactive = no such curve, though single readings can be large or run the other way
#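 After 44 h co-culture of compound, cells and HCVcc-Cre (~0.5 moi), substrate is added for 15 min at room temperature and luciferase measured over 15 sec. Cells were seeded at 1,000/well and pre-cultured 4 h.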
# LASV entry inh: blocks Lassa virus binding to or entry into cells. Lassa virus pseudotype entry inhibition, cell reporter. Potency, µM (highest dose often 37.9 µM), inactives show at the highest dose activity change, negative = inhibition, hits mostly inhibitors. actives 1.2% (n = 300,000); calls by dose curve; tested in HEK293 cells; note: nearly all actives have a fitted effect of over 50% in size
# Vaccinia Venus: vaccinia inhibition (Venus reporter). Vaccinia virus Venus reporter expression, fluorescence. Potency, µM (top dose mostly 36.5 µM), without a hit: top-dose activity change, negative = inhibition, actives largely listed as inhibitors. actives 0.46% (n = 330,000). AID 720580; calls by dose curve; tested in A549 cells; note: nearly all actives have a fitted effect of over 30% in size
# FMDV antiviral: foot and mouth disease virus antiviral activity; FMDV antiviral cell-based qHTS; Potency, µM (titrated, usually from 57.9 µM), for inactives: at the top dose activity change, negative = inhibition, hits mostly inhibitors; actives 1.2% (n = 410,000); calls by dose curve; tested in HEK293T cells; note: read-out not given here; nearly all actives have a fitted effect of over 45% in size
# Vaccinia mCherry: inhibitors of vaccinia virus infection (mCherry reporter signal) | actives 0.63% (n = 310,000) | Vaccinia virus mCherry reporter infection, fluorescence | Potency, µM (top dose mostly 36.5 µM), without a hit: at the top dose activity change, negative = inhibition, hits mostly inhibitors | AID 720579; calls by dose curve; tested in A549 cells; note: nearly all actives have a fitted effect of over 35% in size
# Marburg entry inh: inhibitors of Marburg virus binding or cell entry; Marburg virus pseudotyped entry inhibition, cell reporter; Potency, µM (highest dose often 37.8 µM), inactives show at the top dose activity change, negative = inhibition, hits mostly inhibitors; actives 1.8% (n = 300,000); AID 540276; calls by dose curve; tested in HEK293 cells
# An asterisk follows results filed as active; i = inactive; ? = inconclusive; / = no result shown; [ ] = remark or other dose. % is set by controls: 0 for no effect and ±100 for the full control effect; potency is the fitted concentration of half-maximal effect.
SMILES,HCV inh,LASV entry inh,Vaccinia Venus,FMDV antiviral,Vaccinia mCherry,Marburg entry inh
CCc1ccccc1NC(=O)/C(=C/c1ccco1)c1ccccc1,?,15.8µM*,-25.8%,?,/,?
Cn1c(SCC(=O)Nc2ccc3c(c2)OCCO3)nnc1-c1ccncc1,2.1%,0.3%,0.9%,-16.8%,i,?
CN(Cc1ccc(Cl)c(Cl)c1)C(=O)C1CSC2(C)CCC(=O)N12 (centres undefined),0.5%,/,/,-17.5%,/,/
Cc1cc2oc(=O)cc(Cn3ncc(Cl)c(Cl)c3=O)c2cc1Cl,11.2µM*,?,-5.6%,?,-7.6%,?
CC(C)[C@H](NC(=O)N1c2ccccc2NC(=O)[C@@H]1C(C)C)C(=O)N[C@@H](C(=O)O)c1ccccc1,0.355µM*,/,-5.5%,-10.7%,-1.4%,/
Cc1cc(/C=C2\Cc3ccccc3C2=O)c(C)n1-c1ccccc1,?,?,-14.5%,12.6µM*,-14.3%,?
O=C(N(CC1CCCCC1)C1=NCCCC1)C12CC3CC(CC(C3)C1)C2,/,/,/,/,/,-19.3%
COc1ccc(C(=O)NC(=S)NNC(=O)COc2ccccc2)cc1,-25.6%,17.6%,-14.8%,28.2µM*,?,?
Brc1ccc2[nH]c3nc(SCCN4CCOCC4)nnc3c2c1,-15.3%,0.501µM*,-15.2%,?,-4.2%,?
CCc1ccc(CCC(=O)Nc2sc3c(c2C#N)CCCC3)o1,4.47µM*,?,/,-6.6%,/,2.31µM*
COc1cc2cc(-c3ccc(O)cc3O)nc(C)c2cc1OC,5.62µM*,?,0.6%,-16.7%,-20.2%,?
O=C(Nc1ccc2nc3n(c(=O)c2c1)CCCCC3)c1cc([N+](=O)[O-])ccc1F,?,/,/,31.6µM*,/,/
CCCC(NC(=S)NCC1CCCO1)C12CC3CC(CC(C3)C1)C2 (centres undefined),11.2µM*,/,-26.3%,-8.9%,i,/
CCC1CCc2sc(C(=O)NCC(c3ccc(OC)cc3)N3CCCC3)cc2C1 (centres undefined),10µM*,?,-21.2%,-3.4%,-18.4%,?
CN(c1ccccc1)S(=O)(=O)c1cccc(NC(=O)c2ccc(=O)[nH]c2)c1,-11.5%,/,/,-22.4%,/,/
COc1ccc(-n2nc3c(N4CCC(C(=O)NCCc5ccccc5C)CC4)nnc(C)c3c2C)cc1,?,-14.5%[46.1 µM],-22.8%,-27.7%,-0.6%,?
O=C(NC(Cc1cccc(F)c1)C(=O)O)C1CCCCC1 (centres undefined),2.82µM*,/,4.7%,-14.4%,-10.6%,/
CC1(C(=O)NS(=O)(=O)c2ccccc2)CCN1C(=O)c1ccc(C2CCCCC2)cc1 (centres undefined),/,/,-6.0%,-6.4%,48.8%,/
O=C(Nc1cc2ccc(O)cc2oc1=O)c1ccc(F)cc1,/,?,-13.1%,0.7%,-22.1%,/
CCCCCN1C(=O)c2cc(OC)ccc2[C@@]2(C(=O)OCC)Cc3cc(OC)ccc3[C@@H]12,/,/,?,3.16µM*,?,/
COc1ccc(Nc2ncc(C(=O)N3CCN(c4ccc(F)cc4)CC3)c3ccccc23)cc1,11.2µM*,?,-14.8%,?,-21.4%,?
COc1cccc(-c2ccc3c(N)c(C(=O)NCc4ccc(Cl)cc4)sc3n2)c1,/,7.94µM*,-23.1%,-4.0%,?,-14.1%[46.1 µM]
COc1ccccc1NC(=O)CSC1=NCCN1,?,-14.0%,-11.0%,0.0%,i,?
CN(C)CCN(Cc1ccccc1)C(=O)c1[nH]c(C(F)(F)F)nc1-c1ccccc1,/,/,3.2%,35.5µM*,7.3%,/
COCCNc1nnnc2c1sc1nc(N3CCOCC3)c3c(c12)CC(C)(C)OC3,?,-7.3%,-0.2%,-23.7%,-2.9%,8.6%
SMILES,HCV inh,LASV entry inh,Vaccinia Venus,FMDV antiviral,Vaccinia mCherry,Marburg entry inh
Cc1cc(NC(=O)c2cccs2)n(-c2nc3ccccc3[nH]2)n1,?,11.3%,-26.9%,?,?,?
Oc1ccc(C[C@H]2CN([C@@H](Cc3ccccc3)CN3CCC[C@@H]3CN3C(=S)NC[C@@H]3Cc3ccccc3)C(=S)N2CC2CCCCC2)cc1,/,/,-11.3%,-16.9%,6.1%,/
CCn1c(SCc2nc3scc(-c4ccccc4)c3c(=O)[nH]2)nnc1-c1cccs1,?,-9.7%,-25.3%,?,-13.4%,?
COc1ccc(-c2cn3c(C)c(C(=O)Nc4ccncc4)sc3n2)cc1,4.47µM*,/,1.8%,?,-14.8%,/
CC(C)C[C@]1(c2ccccc2)ON(c2ccccc2C(F)(F)F)C1=O,7.0%,/,?,-27.4%,-9.0%,/
COc1ccc(-c2sc3cc(OC)c(OC)cc3c2-c2ccc(O)cc2)cc1,28.2µM*,/,?,-34.7%,?,/
CC(C)c1ccc(NC(=O)C2CCCCN2S(=O)(=O)c2ccccc2)cc1 (centres undefined),22.4µM*,/,/,-1.9%,/,/
Cc1ccc(Nc2nc(N)c([N+](=O)[O-])c(N3CCC(C)CC3)n2)cc1C,?,-1.5%,-5.6%,-16.6%,-3.8%,14.1µM*
COC(=O)C1=C(C)N(Cc2ccccc2)C(=NCc2ccc3c(c2)OCO3)NC1CCc1ccccc1 (centres undefined),/,?,/,/,/,-11.9%[14.2 µM]
Cc1cc(C)n(-c2nc3c(c(=O)[nH]c(=O)n3C)n2CCc2ccccc2)n1,2.8%,?,?,0.0%,?,?
COC(=O)C1=C(C(=O)OC)[C@@H]2Nc3ccccc3[C@@]23C[C@@H](C(=O)OC)N(C(=O)Nc2ccccc2F)C3=N1,/,/,/,/,/,-9.2%[14.2 µM]
O=C(Nc1cccc(S(=O)(=O)C(F)F)c1)c1ccc(S(=O)(=O)N2CCOCC2)cc1,-12.9%,-9.8%,-13.7%,?,5.2%,?
COc1ccc2c(c1)CCC1C2CC[C@@]2(C)C(O)CCC12 (some centres undefined),/,/,9.6%,11.5%,-1.8%,/
O=C(NC1CCCCC1)C(c1ccc2ncccc2c1)N(Cc1ccccc1)C(=O)c1cccs1 (centres undefined),?,-14.6%,-23.1%,/,-0.1%,5.8µM*
CC(C)(C)OC(=O)N1CCCC(C(=O)Nc2cccc(C(=O)NCCCc3ccccc3)c2)C1 (centres undefined),?,/,-16.8%,0.0%,i,?
Cn1nnnc1Sc1ncnc2scc(-c3ccc4c(c3)OCO4)c12,/,/,/,0.0%,/,/
Cc1ccc(NC(=O)COC(=O)c2ccccc2F)cc1S(=O)(=O)N1CCCCC1,-0.8%,24.8%,-12.8%,-13.4%,-18.1%,?
O=[N+]([O-])/C(C(=C(Cl)Cl)N1CCN(Cc2ccccc2)CC1)=C1\NCCN1Cc1ccc(Cl)nc1,-3.1%,-11.3%,?,12.2%,10µM*,?
C[C@@H](CSc1ccccc1)CN1CC[C@H](NC(=O)OCc2ccccc2)CCC1=O,11.2µM*,/,?,-26.3%,-0.4%,/
Cc1ccc2c(c1)Cc1nc3ccccc3nc1-2,-8.9%,?,-5.9%,-72.3%,i,6.31µM*
O=c1c2cc(NC(=S)N3CCC(N4CCCCC4)CC3)ccc2nc2n1CCCCC2,1.1%,3.5%,-0.7%,-15.7%,i,-25.2%
CCOC(=O)c1c(/N=C/N(C)C)sc(/C=N/Nc2ccccc2)c1-c1ccccc1Cl,6.31µM*,?,-21.4%,-4.6%,-18.6%,?
CC(=O)OCC1OC(OC2C[C@]3(C)C(CC(O)C4C([C@](C)(CCC=C(C)C)OC5OC(CO)C(O)C(O)C5O)CC[C@]43C)[C@@]3(C)CCC(O)C(C)(C)C23)C(O[C@@H]2OC(C)C(O)C(O)C2O)C(O)C1O (some centres undefined),28.6%,/,0.0%,-22.6%,-17.4%,/
